Reference: ChEMBL document CHEMBL2218924, “A broad activity screen in support of a chemogenomic map for kinase signalling research and drug discovery” (Biochem J, 2013)

Legend:
[1] = biological target: Serine/threonine-protein kinase PLK3 (Homo sapiens) (UniProt Q9H4B4); conditions: at 1 µM
[2] = biological target: Serine/threonine-protein kinase PLK3 (Homo sapiens) (UniProt Q9H4B4); conditions: at 10 µM
[3] = biological target: T1, cAMP-dependent protein kinase catalytic subunit PRKX (Homo sapiens) (UniProt P51817); conditions: at 1 µM
T1 sequence (whole entry): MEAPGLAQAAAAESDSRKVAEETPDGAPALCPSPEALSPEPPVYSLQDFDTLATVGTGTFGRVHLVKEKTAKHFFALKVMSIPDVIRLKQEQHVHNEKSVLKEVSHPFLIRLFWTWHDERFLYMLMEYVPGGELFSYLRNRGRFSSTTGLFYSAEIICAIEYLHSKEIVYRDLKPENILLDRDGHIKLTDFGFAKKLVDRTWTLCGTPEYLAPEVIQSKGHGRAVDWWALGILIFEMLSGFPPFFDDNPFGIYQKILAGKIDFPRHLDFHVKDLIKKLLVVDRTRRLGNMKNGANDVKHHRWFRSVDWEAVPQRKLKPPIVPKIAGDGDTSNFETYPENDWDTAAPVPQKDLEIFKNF

[4] = biological target: T1, cAMP-dependent protein kinase catalytic subunit PRKX (Homo sapiens); conditions: at 10 µM
[5] = biological target: Protein-tyrosine kinase 2-beta (Homo sapiens) (UniProt Q14289); conditions: at 1 µM
[6] = biological target: Protein-tyrosine kinase 2-beta (Homo sapiens) (UniProt Q14289); conditions: at 10 µM
[7] = biological target: Receptor-interacting serine/threonine-protein kinase 2 (Homo sapiens) (UniProt O43353); conditions: at 1 µM
[8] = biological target: Receptor-interacting serine/threonine-protein kinase 2 (Homo sapiens) (UniProt O43353); conditions: at 10 µM
[9] = biological target: Rho-associated protein kinase 1 (Homo sapiens) (UniProt Q13464); conditions: at 1 µM
[10] = biological target: Rho-associated protein kinase 1 (Homo sapiens) (UniProt Q13464); conditions: at 10 µM

Receptor-interacting serine/threonine-protein kinase 2 (Homo sapiens), sequence (O43353 whole entry): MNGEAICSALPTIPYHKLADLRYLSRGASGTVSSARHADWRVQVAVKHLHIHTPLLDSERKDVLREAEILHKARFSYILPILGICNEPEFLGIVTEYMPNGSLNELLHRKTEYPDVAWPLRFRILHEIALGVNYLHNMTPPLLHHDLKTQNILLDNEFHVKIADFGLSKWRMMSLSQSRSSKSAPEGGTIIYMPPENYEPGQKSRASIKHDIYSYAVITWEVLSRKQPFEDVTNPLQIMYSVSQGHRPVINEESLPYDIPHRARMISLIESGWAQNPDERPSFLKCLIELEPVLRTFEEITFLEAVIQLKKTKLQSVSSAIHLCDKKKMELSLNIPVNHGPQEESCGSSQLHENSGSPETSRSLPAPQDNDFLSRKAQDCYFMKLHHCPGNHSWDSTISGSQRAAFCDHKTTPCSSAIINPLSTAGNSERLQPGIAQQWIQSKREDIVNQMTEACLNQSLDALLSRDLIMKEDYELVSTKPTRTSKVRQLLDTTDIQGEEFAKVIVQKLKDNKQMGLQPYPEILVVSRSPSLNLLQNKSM
Rho-associated protein kinase 1 (Homo sapiens), sequence (Q13464 2-1354 limits assumed): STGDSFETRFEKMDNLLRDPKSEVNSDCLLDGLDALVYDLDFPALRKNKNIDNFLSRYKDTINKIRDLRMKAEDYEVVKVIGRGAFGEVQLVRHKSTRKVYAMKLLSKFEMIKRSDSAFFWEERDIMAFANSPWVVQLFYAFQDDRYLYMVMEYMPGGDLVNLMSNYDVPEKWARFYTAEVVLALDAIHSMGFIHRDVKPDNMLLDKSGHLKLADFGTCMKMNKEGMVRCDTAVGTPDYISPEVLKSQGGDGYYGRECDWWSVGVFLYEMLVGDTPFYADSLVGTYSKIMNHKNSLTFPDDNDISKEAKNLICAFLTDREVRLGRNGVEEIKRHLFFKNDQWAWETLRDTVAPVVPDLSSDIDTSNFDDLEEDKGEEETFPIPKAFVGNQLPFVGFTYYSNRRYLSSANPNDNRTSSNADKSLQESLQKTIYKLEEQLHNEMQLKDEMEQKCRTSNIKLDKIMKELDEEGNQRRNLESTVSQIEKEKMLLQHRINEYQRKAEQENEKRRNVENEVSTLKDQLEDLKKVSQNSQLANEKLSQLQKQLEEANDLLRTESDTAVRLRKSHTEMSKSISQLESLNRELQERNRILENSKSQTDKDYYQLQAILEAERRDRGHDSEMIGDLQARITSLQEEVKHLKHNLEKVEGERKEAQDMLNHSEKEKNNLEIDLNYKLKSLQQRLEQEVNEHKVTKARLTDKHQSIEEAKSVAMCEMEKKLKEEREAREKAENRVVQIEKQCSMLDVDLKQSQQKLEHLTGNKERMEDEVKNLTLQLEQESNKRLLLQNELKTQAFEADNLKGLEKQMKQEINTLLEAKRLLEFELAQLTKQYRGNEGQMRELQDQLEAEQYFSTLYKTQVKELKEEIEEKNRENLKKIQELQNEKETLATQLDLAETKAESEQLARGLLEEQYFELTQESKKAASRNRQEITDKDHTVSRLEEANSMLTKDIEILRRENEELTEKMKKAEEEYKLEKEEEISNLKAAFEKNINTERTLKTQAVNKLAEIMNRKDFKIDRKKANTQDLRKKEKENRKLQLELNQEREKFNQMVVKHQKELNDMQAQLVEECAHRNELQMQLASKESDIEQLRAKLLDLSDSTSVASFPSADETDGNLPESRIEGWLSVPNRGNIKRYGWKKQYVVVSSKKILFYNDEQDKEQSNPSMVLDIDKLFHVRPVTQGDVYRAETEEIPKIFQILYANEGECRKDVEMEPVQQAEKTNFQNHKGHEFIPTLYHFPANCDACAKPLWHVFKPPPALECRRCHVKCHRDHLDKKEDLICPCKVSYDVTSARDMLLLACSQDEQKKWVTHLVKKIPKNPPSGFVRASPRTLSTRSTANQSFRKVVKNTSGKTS
Serine/threonine-protein kinase PLK3 (Homo sapiens), sequence (Q9H4B4 whole entry, looked up): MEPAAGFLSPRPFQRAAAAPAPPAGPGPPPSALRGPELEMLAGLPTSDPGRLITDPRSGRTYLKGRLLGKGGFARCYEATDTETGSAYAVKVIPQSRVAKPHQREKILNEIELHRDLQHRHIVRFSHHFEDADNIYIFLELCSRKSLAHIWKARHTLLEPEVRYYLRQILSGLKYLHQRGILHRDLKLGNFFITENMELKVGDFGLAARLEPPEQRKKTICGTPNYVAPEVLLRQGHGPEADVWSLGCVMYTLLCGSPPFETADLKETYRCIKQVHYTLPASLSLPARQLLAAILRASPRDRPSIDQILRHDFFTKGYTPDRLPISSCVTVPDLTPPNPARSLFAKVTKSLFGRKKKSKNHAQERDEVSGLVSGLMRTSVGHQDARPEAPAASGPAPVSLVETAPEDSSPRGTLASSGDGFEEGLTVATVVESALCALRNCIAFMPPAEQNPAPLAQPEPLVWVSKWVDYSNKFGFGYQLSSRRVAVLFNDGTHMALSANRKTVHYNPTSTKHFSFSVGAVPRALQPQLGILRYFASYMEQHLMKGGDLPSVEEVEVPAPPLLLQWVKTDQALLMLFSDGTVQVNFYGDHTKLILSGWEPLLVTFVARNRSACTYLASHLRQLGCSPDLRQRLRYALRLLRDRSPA
Protein-tyrosine kinase 2-beta (Homo sapiens), sequence (Q14289 whole entry, looked up): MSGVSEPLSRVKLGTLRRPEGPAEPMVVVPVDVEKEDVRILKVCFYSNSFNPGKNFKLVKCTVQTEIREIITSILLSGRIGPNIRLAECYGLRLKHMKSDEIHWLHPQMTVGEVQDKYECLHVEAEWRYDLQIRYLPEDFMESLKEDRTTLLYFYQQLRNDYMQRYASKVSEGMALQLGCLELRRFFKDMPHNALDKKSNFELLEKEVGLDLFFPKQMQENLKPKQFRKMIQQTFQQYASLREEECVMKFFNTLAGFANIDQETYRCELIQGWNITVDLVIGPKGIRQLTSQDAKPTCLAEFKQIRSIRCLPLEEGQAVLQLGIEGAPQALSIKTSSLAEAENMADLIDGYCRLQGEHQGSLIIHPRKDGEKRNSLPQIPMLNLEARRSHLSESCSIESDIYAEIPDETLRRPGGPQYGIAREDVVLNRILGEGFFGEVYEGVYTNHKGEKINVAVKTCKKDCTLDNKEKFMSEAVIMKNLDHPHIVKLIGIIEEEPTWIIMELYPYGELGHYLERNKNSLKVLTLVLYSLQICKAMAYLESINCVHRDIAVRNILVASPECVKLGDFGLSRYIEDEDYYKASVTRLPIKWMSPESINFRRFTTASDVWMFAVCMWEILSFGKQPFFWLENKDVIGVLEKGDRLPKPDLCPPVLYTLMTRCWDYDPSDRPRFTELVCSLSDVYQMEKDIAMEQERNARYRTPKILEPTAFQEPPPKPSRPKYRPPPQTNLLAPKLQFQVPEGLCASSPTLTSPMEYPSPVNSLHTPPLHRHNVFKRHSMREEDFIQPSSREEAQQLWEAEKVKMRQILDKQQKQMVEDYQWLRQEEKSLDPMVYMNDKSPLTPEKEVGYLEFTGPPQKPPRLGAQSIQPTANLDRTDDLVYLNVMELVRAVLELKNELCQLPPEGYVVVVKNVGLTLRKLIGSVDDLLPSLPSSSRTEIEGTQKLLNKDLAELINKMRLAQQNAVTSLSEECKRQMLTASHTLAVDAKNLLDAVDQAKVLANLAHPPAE

Structure (SMILES) | residual activity [1] | residual activity [2] [%] | residual activity [3] [%] | residual activity [4] [%] | residual activity [5] [%] | residual activity [6] [%] | residual activity [7] [%] | residual activity [8] [%] | residual activity [9] [%] | residual activity [10] [%]
Nc1n[nH]c2nnc(-c3c(-c4ccccc4)nn4ccccc34)cc12 | 97% (inactive) | 99 | 92 | 74 | 95 | 72 | 88 | 78 | 106 | 105
COc1cc2ncnc(Nc3ccc(Oc4ccccc4)cc3)c2cc1OC | 87% (inactive) | 95 | 92 | 132 | 96 | 69 | 28 | 19 | 115 | 126
CO[C@H]1[C@@H](OC)C[C@H](C)[C@@H](OC)C2=CC(=O)C=C(NC(=O)/C(C)=C/C=C/[C@H](OC)[C@@H](OC(N)=O)/C(C)=C/[C@@H]1C)C2=O | 99% (inactive) | 104 | 80 | 72 | 124 | 100 | 93 | 96 | 121 | 
O=C1NC(=O)c2cc(Nc3ccc(F)cc3)c(Nc3ccc(F)cc3)cc21 | 92% (inactive) | 80 | 90 | 48 | 119 | 81 | 76 | 42 | 108 | 123
Cc1nc2cc3nc(-c4cccs4)cnc3cc2n1C | 101% (inactive) | 105 | 108 | 101 | 123 | 87 | 84 | 49 | 102 | 107
O=C(Nc1cccc(Nc2cc(Nc3cccc(C(F)(F)F)c3)ncn2)c1)C1CC1 | 97% (inactive) | 90 | 102 | 100 | 104 | 63 | 53 | 41 | 101 | 99
CC[n+]1c(/C=C/N(C)c2ccccc2)n(-c2ccccc2)c2ccc(-c3nc4ccccc4s3)cc21 | 99% (inactive) | 103 | 108 | 63 | 139 | 83 | 93 | 88 | 110 | 102
N#C/C(=C(\N)Sc1ccc(N)cc1)c1ccccc1C(F)(F)F | 101% (inactive) | 90 | 95 | 109 | 100 | 97 | 93 | 98 | 110 | 103
Cc1cncc2cccc(S(=O)(=O)N3CCCN(C(=O)CN)C[C@H]3C)c12 | 98% (inactive) | 92 | 57 | 13 | 122 | 55 | 95 | 76 | 34 | 14
CCOc1cc2ncnc(Nc3cccc(Br)c3)c2cc1OCC | 87% (inactive) | 100 | 98 | 78 | 110 | 58 | 24 | 12 | 94 | 95
Cc1cc2ncc(-c3ccccc3)nc2cc1C | 87% (inactive) | 92 | 108 | 97 | 126 | 101 | 108 | 82 |  | 
CC(C)n1cnc2c(NCc3ccccc3)nc(NCCCO)nc21 | 98% (inactive) | 95 | 130 | 88 | 102 | 83 | 69 | 51 | 109 | 100
O=Nc1c(-c2c(O)[nH]c3ccccc23)[nH]c2ccccc12 | 96% (inactive) | 91 | 48 | 33 | 14 | 2 | 60 | 27 | 108 | 92
COc1ccc(OC)c2c(=S)c3ccccc3[nH]c12 | 99% (inactive) | 95 | 83 | 83 | 79 | 105 | 85 | 80 | 122 | 102
CC(=O)O/N=C1\C(=C2\C(=O)Nc3cc(Br)ccc32)Nc2ccccc21 | 92% (inactive) | 99 | 77 | 93 | 79 | 32 | 92 | 84 | 123 | 119
O=C1NC(=O)/C(=C\c2ccc3nccnc3c2)S1 | 95% (inactive) | 85 | 67 | 27 | 124 | 103 | 56 | 21 | 109 | 107
COc1ccc(C(=O)Nc2sc3c(c2C(N)=O)CCCC3)cc1OC | 90% (inactive) | 91 | 80 | 95 | 121 | 89 | 79 | 71 | 101 | 119

Structure (SMILES) | residual activity [1] | residual activity [2] [%] | residual activity [3] [%] | residual activity [4] [%] | residual activity [5] [%] | residual activity [6] [%] | residual activity [7] [%] | residual activity [8] [%] | residual activity [9] [%] | residual activity [10] [%]
Cc1nc(-c2ccccc2)c(-c2ccncc2)o1 | 106% (inactive) | 96 | 86 | 85 | 91 | 79 | 58 | 25 | 124 | 108
O=C(Nc1cccc(Nc2nccc(Nc3cccc(C(F)(F)F)c3)n2)c1)C1CC1 | 73% (inactive) | 88 | 103 | 51 | 55 | 12 | 69 | 71 | 106 | 127
CNc1cc2c(Nc3cccc(Br)c3)ncnc2cn1 | 90% (inactive) | 91 | 95 | 75 | 116 | 64 | 43 | 38 | 110 | 126
O=C1NC(=O)/C(=C/c2ccc3c(c2)OC(F)(F)O3)S1 | 94% (inactive) | 96 | 88 | 77 | 135 | 101 | 99 | 83 | 95 | 116
Cn1cnc2cc3c(Nc4cccc(Br)c4)ncnc3cc21 | 95% (inactive) | 92 | 108 | 110 | 119 | 77 | 26 | 20 | 104 | 110
CCC(=O)Nc1ccc2ncnc(Nc3cccc(Br)c3)c2c1 | 89% (inactive) | 86 | 89 | 94 | 126 | 95 | 50 | 32 | 115 | 120
CN(C)CCCn1cc(C2=C(c3c[nH]c4ccccc34)C(=O)NC2=O)c2ccccc21 | 101% (inactive) | 104 | 103 | 38 | 115 | 42 | 90 | 77 | 83 | 89
N#CCCc1ccc2c(c1)-c1[nH]c3ccc([N+](=O)[O-])cc3c1CC(=O)N2 | 100% (inactive) | 82 | 72 | 25 | 19 | 9 | 18 | 10 | 52 | 24
NC(=O)c1ccc2[nH]c(-c3ccc(Oc4ccc(Cl)cc4)cc3)nc2c1 | 97% (inactive) | 91 | 72 | 112 | 100 | 86 | 82 | 66 | 123 | 118
O=C(O)c1ccc2c3c1cccc3c(=O)n1c3ccccc3nc21 | 106% (inactive) | 98 | 84 | 68 | 88 | 42 | 96 | 82 | 113 | 80
CN(C)c1ccc(/C=C2\C(=O)Nc3ccccc32)cc1 | 94% (inactive) | 88 | 92 | 66 | 103 | 47 | 103 | 83 | 132 | 123
Oc1n[nH]c2nnc(-c3c(-c4ccccc4)nn4ccccc34)cc12 | 96% (inactive) | 89 | 86 | 81 | 102 | 88 | 87 | 85 | 121 | 104
COc1cc2ncnc(N3CCN(C(=O)Nc4ccc(Oc5ccccc5)cc4)CC3)c2cc1OC | 90% (inactive) | 92 | 77 | 113 | 122 | 104 | 84 | 70 | 124 | 
O=C1NC(=O)c2c1c1c3ccccc3[nH]c1c1[nH]c3cc(Br)ccc3c21 | 96% (inactive) | 83 | 85 | 77 | 71 | 84 | 92 | 93 | 112 | 93
O=C1Nc2cc(Br)ccc2/C1=C1/Nc2ccccc2/C1=N\O | 100% (inactive) | 91 | 73 | 36 | 10 | 3 | 78 | 85 | 113 | 102
COc1cc2ncnc(Nc3ccc(O)c(Br)c3)c2cc1OC | 92% (inactive) | 88 | 90 | 66 | 85 | 42 | 20 | 8 | 116 | 102
